Sampled rows, rich in hits. Any-hit rate of the full collection: about 2.9%.
EBV LMP1 NFkB: reduces LMP1-driven NF-kappaB luciferase signal | inhibition, % at 12.5 µM | hit rate 0.69% among 350,000 | LMP1-induced NF-kappaB luciferase reporter cells, luminescence | AID 504558; in the data active = inhibition above about 41%; inconclusive = no clear call, values can overlap the other calls
Shn3 3UTR inh: Schnurri-3 reporter inhibition in Clone20 osteoblasts. Clone20 osteoblast Shn3 3'UTR firefly luciferase, 24 h. inhibition, % at 12.5 µM. hit rate 0.52% among 360,000;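 active = mean inhibition of at least 75% with every replicate also reaching 75%; inconclusive = mean inhibition at least 75% but some replicate below; inactive = mean inhibition below 75%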
HIF-2a block: inhibitors of HIF-2a | AID 624352 | inhibition, % at 18.8 µM | 786-0 RCC cells HIF-2a reporter, luciferase luminescence, overnight | hit rate 0.72% among 360,000;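 active = inhibition of the luminescence signal of 40% or more relative to plate controls, in a single-dose primary screen at 18.75 µM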
KKLEB cytotox: reduces viability of KKLEB cystic fibrosis airway cells; hit rate 0.36% among 360,000; KKLEB CF airway cells viability, ATPlite luminescence, overnight; active compounds read low; cells stimulated with P. aeruginosa culture filtrate; activity change (cytotoxicity), % at 5 µM; AID 602141;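 active = corrected activity change at or below -50% at 5 µM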
Peg3 prom inh: inhibitors of Peg3 promoter. HeLa PEG-Prom luciferase reporter, luminescence, overnight. inhibition, % at 20 µM. hit rate 1.7% among 360,000. AID 588405;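 active = inhibition of at least 50% at 20 µM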
CF NFkB block: blocks PAF-induced NF-kB reporter in cystic fibrosis cells. KKLEB NF-kB-GFP reporter, GFP fluorescence overnight. inhibition, % at 5 µM. hit rate 0.86% among 360,000. AID 588850;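 active = at least 50% inhibition at 5 µM, scaled per plate between neutral and stimulator controls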;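 note: PAF is a Pseudomonas aeruginosa culture filtrate used as stimulus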
CF NFkB inh conf: confirmation of cystic fibrosis induced NF-kB inhibitors; shares compounds with CF NFkB block; hit rate 64% among 1,300; inhibition, % at 5 µM; AID 602472; KKLEB CF airway cells, PAF-induced NF-kB-GFP fluorescence, overnight; in the data active = inhibition above about 40%;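 note: stimulus PAF is a Pseudomonas aeruginosa filtrate and not platelet activating factor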
A number is an active result; . = inactive; ? = inconclusive; / = no result given; ! = not confirmed by another sample.

SMILES | EBV LMP1 NFkB | Shn3 3UTR inh | HIF-2a block | KKLEB cytotox | Peg3 prom inh | CF NFkB block | CF NFkB inh conf
N=C1N(c2ccccc2)C(=S)C(=Nc2ccccc2)N1c1ccccc1 | . | . | . | . | 74 | 67 | 81
O=C(CCSCc1ccc(Cl)cc1)NCc1cccnc1 | . | . | . | . | . | . | /
O=[N+]([O-])c1ccc(Oc2ccc(F)cc2)c2ccncc12 | . | . | . | . | . | 59 | 63
COc1ccc(C2C(Oc3ccccc3)C(=O)N2c2cc(C)ccc2C)cc1OC (stereo unspecified) | . | . | . | . | . | . | /
Cc1ccc(F)c([C@H]2C3C=CCC(c4ccccc4)C3C(=O)N2Cc2ccccc2)c1 (stereo partly specified) | . | . | . | . | . | 63 | .
O=C1N[C@H](Cc2ccccc2)COC(=O)[C@H](Cc2ccc(F)cc2)CC/C=C/C[C@@H]1CC(=O)N(CCO)Cc1ccccc1 | . | . | . | . | . | . | /
COC(C/C=C/C(=O)[C@H](C)OCc1ccccc1)OC | . | . | . | . | . | 58 | .
CCCCCc1cc(O)c2c(C)cc(=O)oc2c1 | . | . | . | . | . | 74.5 | 80.4
COc1ccc(C(=O)NCc2ccc3c(c2)cc(C)n3C)cc1OC | . | . | . | . | . | . | /
CN(Cc1ccco1)c1ncnc2ccc(-c3ccoc3)cc12 | . | . | . | . | . | 66 | 56
Cc1ccccc1C[n+]1cccc2ccccc21 | . | . | . | . | . | . | /
O=C(Nc1nc2ccc(Cl)cc2s1)[C@@H]1CCCN1C(=O)c1cccs1 | . | . | . | . | . | 52.7 | .
COc1ccc(C(=O)N[C@H](C(=O)Nc2nc3ccccc3[nH]2)C(C)C)cc1 | . | . | . | . | . | 54.8 | 77.7
O=C(O)c1ccccc1C(=O)Nc1ccccc1 | . | . | . | . | . | . | /
NS(=O)(=O)c1cccc(NC(=O)COC(=O)Cc2ccc(Cl)cc2)c1 | . | . | . | . | . | . | /
O=C(NCC1CCCO1)C(c1ccncc1)N(Cc1cccs1)C(=O)CN1C(=O)c2ccccc2S1(=O)=O (stereo unspecified) | . | . | . | . | . | . | /
COC(=O)c1ccc2nc(NC(=O)CCS(=O)(=O)c3ccccc3)sc2c1 | . | . | . | . | . | 58 | .
Nn1c(SCC(=O)NCCC2=CCCCC2)nnc1C(F)(F)F | . | . | . | . | . | . | /
Cc1cccnc1C(NC(=O)C1CCN(CCCc2ccccc2)CC1)c1ccc(Cl)cc1 (stereo unspecified) | / | . | . | . | . | . | /
O=C(Nc1ccc(F)cc1)C1CCN(S(=O)(=O)c2ccc3[nH]c(=O)oc3c2)CC1 | . | . | . | . | . | . | /
Cc1cccc2c1NC(=O)/C2=C\C(=O)c1cccs1 | . | . | 45 | . | 74 | 74 | 47
COc1cccc2sc(N3CCN(c4nc5ccccc5s4)CC3)nc12 | . | . | . | . | . | 56 | .
Cc1cccc(C(=O)N[C@H](C(=O)Nc2nc3ccccc3[nH]2)C(C)C)c1 | . | . | . | . | . | 65.7 | 83.4
CCCCNc1cc(C(=O)O)cc(S(N)(=O)=O)c1Oc1ccccc1 | . | . | . | . | . | 62 | .
Oc1cc2c(cc1C(c1ccc(Br)cc1)N1CCCC1)OCO2 (stereo unspecified) | . | . | . | . | . | 53 | .
SMILES | EBV LMP1 NFkB | Shn3 3UTR inh | HIF-2a block | KKLEB cytotox | Peg3 prom inh | CF NFkB block | CF NFkB inh conf
CC1CCc2c(sc3ncnc(N4CCOCC4)c23)C1 (stereo unspecified) | . | . | . | . | . | 66 | 63
COCCn1c(=NC(=O)c2sc3ccccc3c2Cl)sc2cc(S(N)(=O)=O)ccc21 | . | . | . | . | . | 55 | .
O=[N+]([O-])c1c(NCc2ccccc2)cc(N2CCc3ccccc3C2)c2nonc12 | . | . | . | . | . | . | /
OCC1CCCN(c2ncnc3scc(-c4ccccc4)c23)C1 (stereo unspecified) | . | . | . | . | . | 50 | 40
CC(NC(=O)OCc1ccccc1)C(=O)Oc1cc2oc(=O)cc(-c3ccccc3)c2cc1Cl (stereo unspecified) | . | . | . | . | . | 63 | 93
Cc1cccc(C(=O)Nc2nccs2)c1[N+](=O)[O-] | . | . | . | . | . | . | /
Cc1cc(N=O)c(C)cc1O | / | . | . | . | . | . | /
COCCN1CCN(C(=O)C2CCC(=O)N(Cc3ccccc3OC)C2)CC1 (stereo unspecified) | . | . | . | . | . | . | /
Cc1ccc(S(=O)(=O)N2CCCCC2)cc1NC(=O)COC(=O)C1=COCCO1 | . | . | . | . | . | . | /
Cc1c(NC(=O)c2cc(-c3cccs3)nc3ccccc23)c(=O)n(-c2ccccc2)n1C | ? | . | . | . | 54 | 65 | 64
CC(C)(C)OC(=O)NCCCCCNC(=O)c1nc[nH]c1C(=O)NCC(=O)OCc1ccccc1 | . | . | . | . | 74 | 74 | 72
COc1ccc(-c2nn(-c3ccccc3)cc2C(=O)O)cc1N | . | . | . | . | . | . | /
Cc1ccc(NC(=O)Nc2nnc(-c3ccncc3)s2)cc1C | . | . | . | . | . | 90 | 77
Cc1ccc(C(=O)Nc2cccc(C(F)(F)F)c2)cc1Nc1cnccn1 | . | . | . | . | . | 51 | 43
COc1ccc(-c2cc(=O)oc3cc(OC(=O)C4CCCCC4)ccc23)cc1 | . | . | . | . | . | 74.4 | 84.1
Cc1onc(-c2c(F)cccc2Cl)c1C(=O)Nc1cc(S(=O)(=O)N2CCCCC2)ccc1O | . | . | . | . | . | 56 | 48
COCc1[nH]c(=S)[nH]c(=O)c1C | . | . | . | . | . | . | /
Nc1ncnc(NCc2ccc(F)cc2)c1[N+](=O)[O-] | . | . | . | . | . | 64 | 64
CC1CCc2sc3ncnc(N4CCOCC4)c3c2C1 (stereo unspecified) | . | . | . | . | . | 51 | 57
CC(C)OCc1ccc(C(=O)N2CCN(CC(=O)N3CCCC3)CC2)cc1 | . | . | . | . | . | . | /
C#CC[N+]1(CC#Cc2ccccc2)CCCCC1 | . | . | . | . | . | . | /
O=C(N/N=C/C=C/c1ccco1)/C(=C/c1ccccc1)NC(=O)c1ccccc1 | . | . | . | . | . | . | /
Cc1cccc(Cn2cnc3c(nnn3Cc3ccc(Cl)cc3)c2=O)c1 | . | . | . | . | . | . | /
Cn1ccc2cc(-c3csc(N4CCC(C(N)=O)CC4)n3)ccc21 | . | . | . | . | . | . | /
